Compound activity from PubChem.
HepG2 tox-1: counter-screen for TGF-b inhibitors: cytotoxicity in HepG2 cells | HepG2 CAGA-GFP viability, ATP luminescence, 18 h | Potency, µM (top dose mostly 46.1 µM), without a hit: at the top dose activity change, negative = cytotoxicity, hits mostly cytotoxic | 0.76% of 410,000 active
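CellTiter-Glo luminescence gave cytotoxicity after 18 hours at 37 degrees C. The cells were HepG2 CAGA-GFP in 1% FBS DMEM, stimulated with 500 pg/mL TGF-beta after compound addition. %Activity was normalised to no-cell wells (complete cell-killing) and DMSO (no toxicity), and curves were fitted and classified.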
Nrf2 inh: blocks Nrf2 signaling; A549 ARE-Fluc reporter, luciferase luminescence, 18-24 h; Potency, µM (titrated, usually from 46 µM), for the others: top-dose activity change, negative = inhibition, hits mostly inhibitors; 2.1% of 360,000 active; also: % is scaled to controls: 0 for no effect and ±100 for the full control effect; nearly all actives have a fitted effect of over 60% in size
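Cells were seeded and rested 2 h, then exposed to compounds for 18-24 h. CellTiter-Fluor was read first as a viability measure. BugLite was added 15 min before the final luminescent read of ARE-luciferase activity in A549 cells.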
ATXN viability: viability counter-screen for ATXN expression inhibitors; S2 cells (HEK-293 line with an ATXN2-luciferase reporter) viability, CellTiter-Fluor protease fluorescence, 24 h; Potency, µM (top dose mostly 56.7 µM), usual class: cytotoxic; 0.49% of 400,000 active; AID 651635; also: nearly all actives have a fitted effect of over 40% in size
A549 tox: counter-screen for Nrf2 inhibitors: cytotoxicity in A549 cells. A549 ARE-Fluc cells, CellTiter-Fluor viability, 18-24 h. Potency, µM (highest dose often 46 µM), for inactives: top-dose activity change, negative = cytotoxicity, usual class: inhibitors. 0.16% of 390,000 active. AID 504648; also: % is scaled to controls: 0 for no effect and ±100 for the full control effect
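Cytotoxicity counterscreen: CellTiter-Fluor fluorescence was measured in A549 ARE_Fluc cells after 18-24 h of compound exposure in a concentration series. The subsequent BugLite luminescent read reports ARE-luciferase activity.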
ATXN2 expr inh: reduces ATXN2 reporter expression in HEK-293 cells | HEK-293 ATXN2-luciferase reporter, luminescence, 24 h | Potency, µM (top dose mostly 57 µM), without a hit: at the top dose activity change, negative = inhibition, actives largely listed as inhibitors | 0.72% of 360,000 active; also: % is scaled to controls: 0 for no effect and ±100 for the full control effect; nearly all actives have a fitted effect of over 55% in size
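qHTS (up to 57 uM final) was run with 24 h compound exposure of reporter cells at 37 °C. Each well was multiplexed: SteadyGlo luminescence measured ATXN2-luciferase expression after a fluorogenic Gly-Phe-AFC viability readout (25 uM final).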
TGFb inhibitor: inhibitors of TGF-b signaling; AID 588855; HepG2 CAGA-GFP TGF-b/SMAD3 reporter, GFP fluorescence, 18 h; TGF-beta stimulated, 500 pg/mL final; Potency, µM (doses to about 46.1 µM), for the others: at the top dose activity, negative = inhibition, hits mostly inhibitors; 1.2% of 410,000 active; also: % is scaled to controls: 0 for no effect and ±100 for the full control effect; nearly all actives have a fitted effect of over 65% in size
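Inhibition of TGF-beta-driven CAGA-GFP reporter expression in HEPG2 cells is measured by cellular GFP fluorescence after 18 h stimulation with 500 pg/mL recombinant TGF-beta in 1% FBS medium at 37 degrees C.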
TGFb CAGA inh: TGF-b pathway inhibition, cherry-pick retest. shares compounds with TGFb inhibitor. HepG2 CAGA-GFP TGF-b reporter, GFP fluorescence, 18 h; cells stimulated with TGF-beta, 500 pg/mL. Potency, µM (titrated, usually from 46.1 µM), inactives show top-dose activity, negative = inhibition, hits mostly inhibitors. 63% of 1,600 active. AID 720534; also: % is scaled to controls: 0 for no effect and ±100 for the full control effect; nearly all actives have a fitted effect of over 65% in size
HepG2 tox-2: counter-screen for TGF-b inhibitors: cytotoxicity in HepG2 cells; HepG2 CAGA-GFP viability, ATP luminescence, 18 h; cells stimulated with TGF-beta, 500 pg/mL; Potency, µM (highest dose often 46.1 µM), without a hit: at the highest dose activity, negative = cytotoxicity, usual class: inhibitors; 27% of 1,600 active; shares compounds with TGFb inhibitor; also: % is scaled to controls: 0 for no effect and ±100 for the full control effect; nearly all actives have a fitted effect of over 70% in size
CCL64 TGFb inh: TGF-b inhibition, CCL64 orthogonal assay; shares compounds with TGFb inhibitor; CCL64 CAGA-GFP reporter, TGF-b stimulated, GFP fluorescence, 18 h; Potency, µM (highest dose often 46.1 µM), without a hit: top-dose activity, negative = inhibition, actives largely listed as inhibitors; 41% of 1,600 active; AID 720536; also: nearly all actives have a fitted effect of over 65% in size
TGFb COP inh: validation of TGF-b inhibitors in HepG2 COP promoter reporter; HepG2 COP-GFP TGF-b reporter, GFP fluorescence, 18 h; cells stimulated by added recombinant TGF-beta; shares compounds with TGFb inhibitor; Potency, µM (doses to about 46.1 µM), without a hit: top-dose activity, negative = inhibition, most hits filed as inhibitors; 3% of 1,600 active; AID 720537; also: nearly all actives have a fitted effect of over 70% in size
The depositor's hits bear a star; i = inactive; ? = inconclusive; · = no result given; [ ] = remark or other dose. An excerpt weighted towards active compounds, which were near 3.8% of everything screened. Calls follow the shape of the dose curve; as a rule, active = well fitted curve in the direction sought with a large enough effect; inconclusive = small, poorly fitted or top-dose-only effect, or another doubt; inactive = no such curve, though single readings can be large; an effect the other way counts as inactive or inconclusive. Potency is read from the fitted curve at half-maximal effect.

SMILES	HepG2 tox-1	Nrf2 inh	ATXN viability	A549 tox	ATXN2 expr inh	TGFb inhibitor	TGFb CAGA inh	HepG2 tox-2	CCL64 TGFb inh	TGFb COP inh
O=S(=O)(c1ccccc1F)N1CCN(Cc2cc3c(cc2Br)OCCO3)CC1	-0.3%	-31.3%	i	8.3%	-16.2%	12.6µM*	?	-20.7%	?	-3.6%
CC1(C)Oc2ccc3ccc(=O)oc3c2C[C@H]1O[C@@H]1O[C@H](CO)[C@@H](O)[C@H](O)[C@H]1O	-1.6%	-1.7%	i	-4.4%	1.2%	-8.1%	·	·	·	·
N#C/C(=C\c1ccc(Sc2nc3ccccc3[nH]2)o1)c1ccccc1	51.9%	·	i	?	?	10µM*	9.2µM*	?	?	46.6%
Cc1cccc(C)c1NS(=O)(=O)c1ccc(-c2cnc(C3CC3)o2)cc1	-29.2%	-11.0%	?	0.5%	·	3.98µM*	2.59µM*	?	0.82µM*	51.7%
Cc1cccc(N2CCN(C(=O)C3CCN(S(=O)(=O)c4cccs4)CC3)CC2)c1C	2.8%	-18.9%	i	-4.4%	-19.9%	?	·	·	·	·
CCCN(CCC)CC(O)Cn1cc(/C=C/C(=O)c2ccc(Br)cc2)c2ccccc21 (centres undefined)	-35.5%	-2.6%	·	14.5%	-1.8%	7.7%	·	·	·	·
Cc1cnc(C(=O)NCc2ccc(Cl)cc2Cl)cn1	9.9%	-5.5%	i	3.0%	-30.8%	1.4%	·	·	·	·
COc1ccc(C2C3=C(CC(C)(C)CC3=O)Nc3c2c(=O)[nH]c2nc(C)nn32)cc1 (centres undefined)	-0.2%	0.6%	i	-2.9%	2.7%	8.6%	·	·	·	·
CN(C)C=Nc1ncc2c3ccccc3n(CCN(C)C)c2c1C#N	-5.9%	?	i	-26.1%	?	?	·	·	·	·
CCOC(=O)c1c(C)oc2ncnc(N3CCN(c4ccc(C)cc4C)CC3)c12	-21.2%	9.0%	i	-0.3%	-4.9%	?	·	·	·	·
O=C(O)c1ccc(/C=C2\COc3ccccc3C2=O)cc1	-19.6%	?	i	-0.9%	-34.3%	14.1µM*	16.4µM*	16.4µM*	-88.6%	25.7%
Oc1ccc(CN2CCC(Cc3ccccc3)CC2)c2cccnc12	-37.5%	?	i	-16.6%	?	7.08µM*	?	?	2.59µM*	19.0%
CC(C)CCNC(=S)Nc1ccc([N+](=O)[O-])cc1	-46.8%	?	?	?	?	?	·	·	·	·
Cc1ccc(S(=O)(=O)N2CCCCC2)cc1C(=O)OC1CCCCC1=O (centres undefined)	-14.0%	-13.9%	i	-7.5%	9.1%	?	?	7.0%	11.7%	0.1%
OC[C@@H]1CN(Cc2ccncc2)C[C@H](n2cnc3c(NC4CCCC4)ncnc32)O1	-0.4%	·	i	·	6.9%	-2.7%	·	·	·	·
CN(c1ccccc1)S(=O)(=O)c1ccc(NC(=O)c2nc(S(C)(=O)=O)ncc2Cl)cc1	5.62µM*	?	15.8µM*	?	14.1µM*	5.62µM*	2.91µM*	4.11µM*	1.84µM*	6.51µM*
CC[C@H](C)[C@@H]1OC(=O)[C@@H](C)[C@@H](CC)NC(=O)[C@H](C)N(C)C(=O)C(C)(C)C(=O)C(C)NC(=O)[C@H](Cc2ccccc2)N(C)C(=O)[C@H](C(C)C)N(C)C(=O)CNC(=O)[C@H](CC(C)C)N(C)C(=O)CNC1=O (some centres undefined)	5.5%	·	?	·	-37.2%	3.55µM*	7.31µM*	?	5.8µM*	41.7%
O=C(COC(=O)c1c2c(nc3ccccc13)/C(=C\c1cccs1)CCC2)Nc1ccccc1	-3.9%	?	i	-12.1%	-22.6%	11.2µM*	?	?	?	39.4%
COc1ccc(N(C(=O)CCl)C(C(=O)NCCc2ccccc2)c2cccs2)cc1Cl (centres undefined)	-102.1%	-25.3%	1.41µM*	?	1.78µM*	7.94µM*	4.61µM*	5.17µM*	2.06µM*	20.6µM*
O=C(N/N=C/c1c[nH]c2ccccc12)c1cc(-c2ccccc2)n[nH]1	-45.6%	?	i	-8.3%	-18.0%[11.3 µM]	-5.5%	·	·	·	·
CCc1nc(OCc2ccco2)c2sc3nc4c(cc3c2n1)COC(C)(C)C4	-11.4%	·	i	1.1%	38.9%	?	?	-16.0%	-1.2%	18.7%
CC(NCC(O)COCCC12CC3CC(CC(C3)C1)C2)c1ccccc1 (centres undefined)	7.08µM*	?	·	?	31.6µM*	7.94µM*	?	20.6µM*	?	?
Cc1cc(NC(=S)NC(=O)C2CC2)ccc1Br	-2.1%	?	i	4.8%	70.9%	3.98µM*	0.82µM*	0.461µM*	?	25.1%
Cc1cccc2c(N)c3c(nc12)CCCC3 (tested in a mixture with another compound)	-23.9%	6.2%	?	?	?	-27.2%	·	·	·	·
COc1ccc(N(C(=O)CCl)C(C(=O)NC2CCCCC2)c2cccnc2)cc1 (centres undefined)	11.2µM*	-12.0%	8.91µM*	-14.7%	14.1µM*	8.91µM*	7.31µM*	11.6µM*	9.2µM*	?
COc1ccc(OC)c(NC(=O)c2nnn(CC(=O)Nc3ccc(C(C)C)cc3)c2N)c1	-59.0%	?	·	-13.8%	·	?	·	·	·	·
CCOc1ccccc1OCC(=O)OCC(=O)c1c(N)n(CC(C)C)c(=O)n(C)c1=O	-33.8%	?	?	-1.2%	·	?	·	·	·	·
O=C1NC(=S)S/C1=C\c1ccc(SCc2ccco2)o1	-33.6%	-9.7%	?	?	-5.0%	?	·	·	·	·
